The campaign covered roughly 130,000 compounds. About 2,500 (1.9%) were called active. Only a selection was taken, and actives are over-represented in it overall. A number with no mark means an inactive call.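 The calls were made as follows: active = signal ratio slope over the read window, or its plate-corrected B-score, at least 3 SD from the plate mean, either direction; inactive = the rest.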
Each molecule was assayed against ATP-sensitive inward rectifier potassium channel 1 (Homo sapiens) (UniProt P48048) (assay: ROMK potassium channel modulators, primary screen, cell-based, thallium flux, MLSMR library (AID 1918;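 also: B-score of the F/F0 ratio slope over 7 to 12 s after thallium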)). Settings: Tet-inducible ROMK, thallium flux fluorescence; at 10 µM; actives lie on both sides.
Chain of ATP-sensitive inward rectifier potassium channel 1 (Homo sapiens) (P48048 whole entry, looked up): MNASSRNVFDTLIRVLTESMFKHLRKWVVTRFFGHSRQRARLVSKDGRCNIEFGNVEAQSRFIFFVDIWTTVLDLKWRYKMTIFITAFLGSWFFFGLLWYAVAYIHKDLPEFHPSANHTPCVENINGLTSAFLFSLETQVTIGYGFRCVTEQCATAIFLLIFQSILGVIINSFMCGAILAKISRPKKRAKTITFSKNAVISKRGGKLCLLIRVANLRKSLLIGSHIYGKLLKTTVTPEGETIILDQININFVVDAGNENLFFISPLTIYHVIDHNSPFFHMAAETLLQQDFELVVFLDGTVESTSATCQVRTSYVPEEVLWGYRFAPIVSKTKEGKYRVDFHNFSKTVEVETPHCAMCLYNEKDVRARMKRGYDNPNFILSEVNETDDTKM
For CCCN(CCC)CC(O)COc1ccccc1C(=O)Nc1ccccc1 (centres undefined), the B-score was -3.37 (active).
Work on COc1ccc(-c2onc(C)c2-c2ccc3c(c2)OCCO3)c(O)c1 yielded a B-score of -0.0517.
COC(=O)Cn1cc(/C=C/[N+](=O)[O-])c2ccccc21 was tested, and the B-score was -8.61 (active).
Molecule O=C1CC(=O)Nc2cc(S(=O)(=O)N3CCN(c4cccc(C(F)(F)F)c4)CC3)ccc2N1 has a B-score of -0.0476.
In the case of [O-][n+]1c2c(nn1-c1ccc(Cl)c(Cl)c1)-c1nonc1CC2, the B-score is reported as -0.675.
In the case of O=C(Nc1ccccc1F)c1ccccc1-c1ccc(C(F)(F)F)cc1, the B-score is reported as 0.0696.
COc1cc2nc(CN(C)Cc3ccc(F)cc3)[nH]c(=O)c2cc1OC was tested, and the B-score was 0.927.
Molecule CCCOc1ccccc1C(=O)NCCCC(=O)O has a B-score of 0.945.
For O=C(C1CCCN1S(=O)(=O)c1ccc(Br)cc1)N1CCOCC1 (centres undefined), the B-score was -0.207.
Cc1nc2sc3c(c2c(=O)n1NC(=O)CCl)CCCC3 gave a B-score of -0.421.
CCN(CCn1cccn1)Cc1cn[nH]c1-c1ccc(OC)cc1F was tested, and the B-score was 0.488.
COC(=O)CN1C(=O)N/C(=C/c2ccc(OC)c(C)c2OC)C1=O gave a B-score of 1.31.
With O=C(Cn1nc(CNc2ccc(Cl)cc2)[n+]2c1CCCCC2)c1ccc(Cl)cc1 the B-score was -3.24 (active).
For COc1ccc(NC(=O)C(C)SCc2ccccc2)cc1 (centres undefined), the B-score was 0.339.
Work on Cc1cccc(C(=O)Nc2ccccc2C(=O)NCc2cccnc2)c1 yielded a B-score of -0.294.
For CCO/C=C1\C(=O)N(c2ccc(OCC)cc2)C(=O)c2ccccc21, the B-score was -0.0391.
CNC(=O)C(=O)N/N=C/c1ccccn1 was tested, and the B-score was 1.14.
Work on CN(CC(=O)Nc1ccc(N2CCOCC2)cc1)CC(=O)Nc1ccccc1[N+](=O)[O-] yielded a B-score of -0.00205.
In the case of O=C(/C=C/c1ccc(Cl)c([N+](=O)[O-])c1)c1cccnc1, the B-score is reported as -6.38 (active).
In the case of Cc1cc(/C=C2/NC(=O)NC2=O)c(C)n1-c1cccnc1, the B-score is reported as 0.0128.
In the case of COC(=O)C[n+]1cccc2ccccc21, the B-score is reported as -4.33 (active).
With CC(CC(=O)Nc1ccccc1)n1ccnc1 (centres undefined) the B-score was -0.543.
Work on COC(=O)C(C)C1Sc2ccccc2NC1=O (centres undefined) yielded a B-score of -0.193.
With Cn1c(CNc2nc(-c3ccccc3)cs2)nnc1SCC(=O)c1ccccc1 the B-score was -4.43 (active).
CNC(=O)/C(C#N)=C/c1c(F)cccc1Cl was tested, and the B-score was -5.65 (active).
With COc1ccccc1NC(=O)C[n+]1ccccc1 the B-score was -0.558.
Molecule O=C(NCCCN1CCOCC1)c1ccccc1NS(=O)(=O)c1ccc(F)cc1 has a B-score of 0.243.
COc1ccc(CC(=O)NC(C)CCc2ccccc2)cc1 (centres undefined) gave a B-score of -0.201.
O=C(CN(C(=O)c1csnn1)c1cccc(F)c1)NCc1ccc(F)cc1 gave a B-score of 0.442.
O=C(CN1C(=O)NC2(CCCC2)C1=O)NCC1CCCO1 (centres undefined) was tested, and the B-score was 0.00667.
With CCCCc1nc(NCCN)c(C#N)c2c1CSC(C)(C)C2 the B-score was -3.92 (active).
For Cc1cc(-c2csc(N)n2)c(C)n1Cc1ccccc1, the B-score was -1.12.
In the case of CCOc1ccc2cc(C#N)c(SCC(=O)OC)nc2c1, the B-score is reported as -0.501.
With COc1ccc(C(C)=O)cc1CSc1nc2nc(C)cc(C)n2n1 the B-score was 1.28.
Work on O=C(O)CCC(=O)Nc1nc2ccc([N+](=O)[O-])cc2s1 yielded a B-score of 0.0361.
COc1cc2c(cc1OC)CN(C(=O)c1cc(=O)c3ccccc3o1)CC2 gave a B-score of 2.64.
In the case of CCC1(C)Cc2c(sc3nc(SC)nc(N)c23)CO1 (centres undefined), the B-score is reported as -1.15.
In the case of CCCOc1ccc(C(=O)NCCc2ccccc2)cc1, the B-score is reported as 0.056.
COc1ccc(Cl)cc1C(=O)NNC(=S)NC(=O)/C=C/c1ccco1 was tested, and the B-score was 1.26.
For Cc1ccc(CNC(=O)C2CC(=O)N(C3CCCCCCC3)C2)cc1 (centres undefined), the B-score was -2.38 (active).
Work on Cc1ccc(N(C(=O)c2ccc(S(=O)(=O)N(C)C)cc2)C2C=CS(=O)(=O)C2)cc1 (centres undefined) yielded a B-score of -0.406.
With Cc1cccc2cc(CN(Cc3ccc4c(c3)OCO4)Cc3nnnn3C3CCCC3)c(=O)[nH]c12 the B-score was 0.0136.
For O=C(CCN1CCc2ccccc2C(O)(c2ccccc2)C1)c1ccc2c(c1)OCCO2 (centres undefined), the B-score was -3.53 (active).
CCOC(=O)c1c(NC(=O)CCl)sc(C(=O)N(CC)CC)c1C was tested, and the B-score was 1.96 (active).
CCCc1ccc(OCC(=O)NNC(=S)NC(=O)c2ccco2)cc1 was tested, and the B-score was 4.19 (active).
For CCn1c(/C=C/Nc2ccccc2)[n+](CC)c2ccc(C(=O)OCC(F)(F)F)cc21, the B-score was -3.51 (active).
With NC(=O)c1ccccc1N(Cc1ccccc1)S(=O)(=O)c1ccccc1 the B-score was 3.2 (active).
With CCC(C)NC(=O)Cn1nc(C(F)(F)F)c2c1CCC2 (centres undefined) the B-score was -0.0332.
With COc1ccc(NC(=O)c2ccccc2CC[N+](=O)[O-])cc1 the B-score was 0.216.
Molecule O=C(CN1C(=O)NC2(CCCCCC2)C1=O)NC1CC1 has a B-score of -0.159.
CC(NC(=O)COC(=O)c1cc(=O)[nH]c2ccccc12)c1ccccc1 (centres undefined) was tested, and the B-score was -0.0559.
CS(=O)(=O)N(Cc1ccccc1Cl)c1ccc(C(=O)NCc2cccnc2)cc1 was tested, and the B-score was -0.455.
With COCCNC(=O)c1ccc(-n2c(SCc3cccnc3)nc3ccccc3c2=O)cc1 the B-score was -0.255.
Molecule CCOC(=O)NC(=O)/C(C#N)=C\c1ccccc1 has a B-score of -1.48.
With CCOc1ccc(C(C)C)cc1S(=O)(=O)n1nc(C)cc1C the B-score was -0.531.
COCc1c(N)c(C)nc(Cl)c1C#N showed a B-score of 0.228.
For CC(=O)N1CCN(c2cccc(C)c2C)CC1, the B-score was -0.0972.
CN(NC(=O)c1ccccc1F)c1nc(C(F)(F)F)nc2ccccc12 was tested, and the B-score was 2.83 (active).
Molecule O=C(C(Cl)Cl)N1CCN(c2ccccn2)CC1 has a B-score of 0.591.
Cc1ccc(S(=O)(=O)N2CCC(N3CCCCCC3)CC2)cc1 was tested, and the B-score was 0.651.
O=C(Nc1ccc(N2C(=O)c3cccc4cccc(c34)C2=O)cc1)c1ccc(N2CCCCC2)c([N+](=O)[O-])c1 gave a B-score of -0.618.
With CCOc1cc(C(=O)N2CCc3cc(OC)c(OC)cc3C2)ccc1OC(F)F the B-score was 4.09 (active).
In the case of O=C(Nc1ccccc1)N1CCN(Cc2ccccc2)CC1, the B-score is reported as -0.796.
Molecule CCc1cccc2c(=O)c(C(=O)NCCCOC)c[nH]c12 has a B-score of 0.0144.
Work on COc1ccc(C2C(C(C)=O)=C(O)C(=O)N2c2nccs2)cc1 (centres undefined) yielded a B-score of 0.28.
With COc1ccc(N2CCN(C(=O)COc3ccc4c(C)cc(=O)oc4c3)CC2)cc1 the B-score was -0.589.
In the case of CCOC(=O)c1sc(=S)n(-c2cccc(OC)c2)c1N, the B-score is reported as -0.158.
With O=c1[nH]c(CSc2ccccc2)nc2c1oc1ccccc12 the B-score was 0.176.
With COc1cccc(NCCC(=O)c2cccc([N+](=O)[O-])c2)c1 the B-score was 1.54.
O=c1cc(-c2ccccc2)[nH]c2cc(F)ccc12 was tested, and the B-score was 4.56 (active).
In the case of Cc1ccc([N+](=O)[O-])c(OCCCNCC(C)O)c1 (centres undefined), the B-score is reported as -0.00821.
Cc1cc(C)nc(Nc2cc([N+](=O)[O-])ccc2C)n1 was tested, and the B-score was -0.867.
Work on COC(=O)COc1ccc(C2NC(=O)NC(C)=C2C(=O)NCc2ccccc2)cc1OC (centres undefined) yielded a B-score of 0.834.
C=CCc1ccc(OCC(O)CN2CCN(Cc3ccccc3)CC2)c(OC)c1 (centres undefined) showed a B-score of -1.83.
COc1ccc(S(=O)(=O)N2CCCCCC2)cc1C(=O)OCC(=O)Nc1cc(C)on1 gave a B-score of 0.559.
COc1cccc(C2Nc3cccc4cccc(c34)N2)c1 gave a B-score of -0.051.
Cc1ccc2nc(COc3ccc(N(C)S(=O)(=O)c4ccccc4)cc3)cc(=O)n2c1 gave a B-score of 0.648.
In the case of CCOC(=O)c1sc(=S)n2c1[nH]c(=O)c1ccc(C(=O)OC)cc12, the B-score is reported as 6.64 (active).
Work on CC(=O)Nc1ccc(S(=O)(=O)N(C)c2ccc(OCC(=O)OCC(=O)N3CCCCC3)cc2)cc1 yielded a B-score of 0.712.
Cc1cccc(NC(=O)CSc2nnc(CCNC(=O)OC(C)(C)C)o2)c1C was tested, and the B-score was 0.146.
COC(=O)C1=CN(C)C=C(C(=O)OC)C1c1ccc(Cl)cc1Cl showed a B-score of 0.118.
O=C(/C=C/c1c(F)cccc1Cl)Nc1nn[nH]n1 gave a B-score of -0.796.
With Cc1ccc2c(=O)oc(N(C)C)nc2c1 the B-score was 2.36 (active).
O=C(NC1CC1)C1CCCN(C(=O)NC2CCCCC2)C1 (centres undefined) was tested, and the B-score was 0.0365.
Cc1cc(C(=O)N/N=C\C(Br)=C\c2ccccc2)c(C)o1 showed a B-score of -0.321.
For CCOC(=O)Cn1c(N)c(C(=O)OC)sc1=S, the B-score was -0.216.
In the case of COc1cc(NC(=S)NCc2ccc(S(N)(=O)=O)cc2)cc(OC)c1, the B-score is reported as 2.23.
Work on COc1cc(-n2c(C)nc3cc(C(=O)NCc4ccco4)ccc32)cc(OC)c1OC yielded a B-score of 2.33.
Cc1nc(NCCN)c(C#N)c2c1COC(C)(C)C2 gave a B-score of 0.0226.
Molecule COc1ccccc1C(=O)N1CC2(C)CC1CC(C)(C)C2 (centres undefined) has a B-score of -0.0792.
For NS(=O)(=O)c1cccc(NC(=O)COC(=O)/C=C/c2ccco2)c1, the B-score was 1.2.
With O=C(Nc1cccnc1)c1ccc(Cl)c([N+](=O)[O-])c1 the B-score was 0.478.
In the case of O=C(CN1CCCCCC1)NCCN1C(=O)S/C(=C\c2ccccc2Cl)C1=O, the B-score is reported as -2.58 (active).
Cc1ccc(NC(=O)C(=O)NCC2CCN(C(=O)c3cccc([N+](=O)[O-])c3)CC2)cc1 was tested, and the B-score was 0.475.

From PubChem BioAssay AID1918 (Vanderbilt High Throughput Screening Facility, 2009)
